Screening data deposited in PubChem by National Center for Advancing Translational Sciences (NCATS).
Most compounds without a hit are left out; they make up all but 19% or so of the library.
DT40 TDP1 no CPT – qHTS for Inhibitors of human tyrosyl-DNA phosphodiesterase 1 (TDP1): qHTS in cells in absence of CPT | 15% of 420,000 active | Potency, µM (titrated, usually from 46.2 µM), without a hit: at the top dose activity change, negative = growth inhibition, most hits filed as inhibitors | DT40 Tdp1-/- hTDP1 cells, no CPT, ATP luminescence, 48 h; note: potency is the fitted concentration of half-maximal effect; nearly all actives have a fitted effect of over 55% in size
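DT40 Tdp1-/-;hTDP1 cells, no CPT (DMSO vehicle only), 400 cells/well; compounds pin-transferred; ≥48 hr, 37 °C; CellTiter-Glo 30 min RT dark, luminescence read.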
HT1080 IDH1KD tx – HT-1080 IDH1 knockdown cell toxicity (counter line) | HT-1080 IDH1 knockdown viability, ATP luminescence, 48 h | Potency, µM (doses to about 46.1 µM), without a hit: at the highest dose activity, negative = toxicity, hits mostly cytotoxic | 2% of 360,000 active;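 note: potency is the fitted concentration of half-maximal effect; 0% = DMSO wells and -100% = cell-free medium wells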
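Knockdown cells (IDH1KD HT-1080) received compounds 2 h after plating at 750 cells/well and were kept 48 h at 37 °C in 5% FBS RPMI. A CellTiter-Glo luminescence read gave % activity for curve fitting.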
IL-1B inflam inh – inflammasome signaling inhibition, IL-1 beta readout. 4.7% of 360,000 active. THP-1 LPS/ATP IL-1B secretion, AlphaLISA, 16 h; active compounds read low. activity change, % at 57.5 µM. AID 743279; in the data active = activity change below about -50%; inconclusive = mostly about -30% to -49%
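Secreted IL-1B measured by AlphaLISA bead assay after 16 h compound exposure of THP-1 cells; compounds (final up to 57.5 uM) added 1 h before LPS (250 ng/mL) and ATP (1.25 mM) stimulation; lower signal means less secretion.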
DT40 TDP1 CPT – DT40-hTDP1 cell growth loss with CPT. Potency, µM (highest dose often 46.2 µM), inactives show top-dose activity change, negative = growth inhibition, usual class: inhibitors. chicken DT40 Tdp1-/-;hTDP1 cells + 20 nM CPT, ATP luminescence, 48 h. AID 686979. 12% of 420,000 active; note: potency is the fitted concentration of half-maximal effect; nearly all actives have a fitted effect of over 55% in size
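Chicken DT40 Tdp1-/- cells stably complemented with human TDP1 were seeded at 400 cells/well in medium containing 20 nM camptothecin, exposed to pin-transferred compounds, and grown at 37 °C for at least 48 hr. Viability was read as ATP luminescence.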
HT1080-NT tox – kills 2HG-producing HT-1080-NT fibrosarcoma cells; 1.6% of 360,000 active; HT-1080-NT fibrosarcoma viability, CellTiter-Glo ATP luminescence, 48 h; AID 686970; Potency, µM (titrated, usually from 46.1 µM), for the others: top-dose activity, negative = less viability, most hits filed as cytotoxic;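 note: NT is the 2HG producing partner of a matched IDH1 knockdown line; potency is the fitted concentration of half-maximal effect; 0% = DMSO-treated cells and -100% = media-only wells without cells; nearly all actives have a fitted effect of over 55% in size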
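Viability of the 2HG-overproducing fibrosarcoma line after 48 hours of compound exposure at 37 degrees C was determined by luminescence with CellTiter-Glo, and concentration-effect curves were then fitted and categorized.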
* = called active by the depositor; ? = inconclusive; · = no result shown; ! = a repeat was not active; [ ] = dose if it differs, or a comment. Unless noted, calls come from the whole dose curve; as a rule, active = well fitted curve in the direction sought with a large enough effect; inconclusive = small, poorly fitted or top-dose-only effect, or another doubt; inactive = no such curve, though single readings can be large; an effect the other way counts as inactive or inconclusive. Unless noted, % is set by controls: 0 for no effect and ±100 for the full control effect.

SMILES | DT40 TDP1 no CPT | HT1080 IDH1KD tx | IL-1B inflam inh | DT40 TDP1 CPT | HT1080-NT tox
CCN(CC)C(=O)CSC1=C(C#N)C(c2ccco2)C(C(=O)OCCOC)=C(C)N1 (configuration not stated) | ? | 13% | 0 | 21µM*! | -9%
COc1ccc(CN2CCN(S(=O)(=O)c3ccc(NC(C)=O)cc3)CC2)c(OC)c1OC | ? | -1% | -4 | 16µM* | -4%
COC(=O)c1cc(CSc2nc3ccccc3[nH]2)oc1C | 23µM* | -4% | 29 | 15µM* | 0%
COc1cccc(CN2CC(O)=C(c3nc(-c4ccc(Cl)cc4)cs3)C2=N)c1 | 9.2µM* | 14% | 53 | -18% | 6%
CN(CC(=O)Nc1c(Cl)cccc1Cl)C(=O)CCC(=O)c1ccccc1 | -13% | 7% | -2 | -24% | 2%
CC1=C(C(=O)N(C)C)CC(CC(=O)NCc2cccs2)C(=O)N1CCC1=CCCCC1 (configuration not stated) | ? | -1% | -18 | -8% | -5%
CC(=O)Nc1cccc(NC(=O)c2cccc(-c3ccc(O)cc3)c2)c1 | ? | -9% | 8 | ? | -1%
C/C(=N\NC(=S)Nc1ccccc1C)c1ccc(O)cc1 | ? | -3% | -2 | ? | -10%
N#CC1=C(N)N(c2ccccc2Sc2ccccc2)C(=O)C1 | -1% | -3% | -8 | -7% | -4%
CC/C(=N\NC(=O)c1cc(C2CC2)[nH]n1)c1ccccc1 | -12% | 0% | 4 | 10% | 1%
COc1ccc2c(c1OC)C(=O)OC2c1ccc(O)cc1 (configuration not stated) | 13µM* | · | · | 18µM* | ·
CCN(Cc1ccccc1)C(=O)CCS(=O)(=O)c1ccc2c(c1)CCN2C(C)=O | ? | -5% | -1 | ? | -1%
COc1ccc(Nc2nnc(C)c(=O)[nH]2)cc1 | 0% | 4% | 49 | -8% | 0%
Cc1ccccc1-c1ccnc2[nH]n(-c3ccccc3)c(=O)c12 | 2% | 17% | 16 | ? | 21%
Cc1oc(-c2cccc(NC(=O)C3CCCN(C)C3)c2)nc1CNC(=O)c1coc2c1C(=O)CCC2 (configuration not stated) | 16µM* | · | · | 4%[9.04 µM] | ·
O=C(CN1CCN(c2ccc(Cl)cc2)CC1)Nc1ccc(Cl)c(C(F)(F)F)c1 | 16µM* | · | · | ? | ·
CCOC(=O)c1c(C)[nH]c(C)c1S(=O)(=O)N1CCCC(C(=O)N2CCN(c3ccc(Cl)cc3)CC2)C1 (configuration not stated) | ? | · | · | 16µM* | ·
CC(=O)NCCNC(=O)CCCc1nnc2n(C)c(=O)c3sccc3n12 | -8% | · | · | 6% | ·
O=C(NCc1ccco1)C(=O)NCC1OCCN1C(=O)c1ccc(Cl)cc1 (configuration not stated) | -15% | 0% | -15 | -5% | -1%
C=CC[C@H](CC(=O)N(CCO)Cc1ccccc1)C(=O)N[C@H](COC(=O)[C@H](CC=C)CC(=O)OC(C)(C)C)Cc1ccccc1 | 21µM* | -13% | -27 | 23µM* | -13%
Cc1ccc(-c2nc(-c3cc4cccc(OCc5ccccc5F)c4oc3=O)no2)cc1 | -10% | · | · | -9% | ·
Cn1c(Oc2ccc(F)cc2)nc2c1c(=O)n(Cc1ccccc1Cl)c(=O)n2C | 12µM* | · | · | 23µM* | ·
O=C(NNC(=O)c1cc2ccccc2cc1O)c1cccs1 | ? | -18% | 176 | 23µM* | -10%
C=CCn1c(Cc2cccs2)nnc1SC/C=C/c1ccccc1 | ? | -5% | 33 | ? | 1%
COc1ccc(NC(=O)C2CCN(C(=O)c3ccc(OC)cc3)CC2)cc1 | ? | 11% | 13 | 15µM* | 6%
SMILES | DT40 TDP1 no CPT | HT1080 IDH1KD tx | IL-1B inflam inh | DT40 TDP1 CPT | HT1080-NT tox
Cc1cccc(C)c1NC(=O)Cn1cc(C=O)c2ccccc21 | 8.2µM* | -6% | 35 | 21µM* | -6%
COc1cc(C=O)ccc1OCCCOc1ccc([N+](=O)[O-])cc1 | ? | -9% | 12 | ? | -4%
Cc1c(C(=O)NCc2cccc([N+](=O)[O-])c2)sc(=O)n1Cc1ccc(F)cc1 | ? | -5% | ? | 16µM* | -12%
Cc1c(C(=O)N2CCOCC2)cc(C(C)(C)C)n1-c1ccccc1 | 21µM* | 1% | -2 | ? | 17%
OC[C@@H]1CN(Cc2cccs2)C[C@H](n2cnc3c(NCc4ccncc4)ncnc32)O1 | -4% | 8% | 2 | 7% | 24%
O=C(NCCN1C(=O)S/C(=C\c2ccc(OC(F)F)cc2)C1=O)c1cnccn1 | 2.1µM* | ? | ? | 1.8µM* | ?
COc1cc(/C=C/C(=O)NC(C)(C)C)ccc1OCc1ccccc1 | ? | -20% | -13 | ? | -16%
Cc1cc(S(N)(=O)=O)c(N)c(S(N)(=O)=O)c1 | 4% | 0% | -8 | 17% | 1%
Nc1nc(SCc2ccc(Br)cc2)c2ncn(C3OC(CO)C(O)C3O)c2n1 (configuration not stated) | ? | -17% | 8 | -3% | -19%
O=C(NC1CC1)c1cc(-c2ccc(Br)cc2)nc2ccccc12 | 15µM* | 0% | 3 | ? | 6%
c1ccc(C[C@H]2CN=C(Nc3ccccc3)N2CCCC2CCCCC2)cc1 | 16µM* | -1% | -17 | ? | 0%
Cc1cnc(SCC2CCCO2)nc1C1CCCN(Cc2nc(-c3ccccc3)cs2)C1 (configuration not stated) | ? | · | · | -1%[9.04 µM] | ·
COc1cc(/C=N/Nc2nc(-c3ccc(S(=O)(=O)N(C)C)cc3)cs2)ccc1O | 7.3µM* | -19% | -91* | 8.2µM* | -1%
Cc1ccc(C)n1-c1ccc(C(=O)NCC2CCCO2)cc1 (configuration not stated) | 13µM* | -12% | ? | 13µM* | -4%
CCOC(=O)C1=CNS(=O)(=O)NC1c1ccc(C(=O)OC)cc1 (configuration not stated) | -1% | 3% | 8 | 2% | 2%
Cc1cccc(Sc2c([N+](=O)[O-])ncn2C)c1 | 23µM* | 6% | -20 | ? | 2%
CCc1ccc(Nc2cc(C(=O)NCCCN3CCOCC3)c3ccccc3n2)cc1 | ? | ? | 2 | ? | -13%
Cn1c(=O)c(C(=O)CSc2nnc(Nc3ccccc3)s2)c(N)n(Cc2ccccc2)c1=O | -13% | -10% | 14 | -20% | -12%
COc1ccc(CCN2CCCC(CN(C)Cc3cccc(OC)c3)C2)cc1 (configuration not stated) | ? | ? | -15 | ? | ?
O=C(CN(c1cccc(C(F)(F)F)c1)S(=O)(=O)c1ccc(Cl)c([N+](=O)[O-])c1)NCc1ccccc1Cl | 16µM* | 3% | -100* | 16µM* | -20%
Nc1ccc(O)c([N+](=O)[O-])c1 | -17% | -4% | -5 | -13% | 3%
